# Results from the supplement of paper PMC8728848.
# Many of the other results were omitted from the sample, so the strongest signals are more common in it than they were.
# B1: Siglec-E (Mus musculus), Q91Y57 (protein)
# chain: MLLLLLLLLLWGIKGVEGQNPQEVFTLNVERKVVVQEGLCVLVPCNFSYLKKRLTDWTDSDPVHGFWYREGTDRRKDSIVATNNPIRKAVKETRNRFFLLGDPWRNDCSLNIREIRKKDAGLYFFRLERGKTKYNYMWDKMTLVVTALTNTPQILLPETLEAGHPSNLTCSVPWDCGWTAPPIFSWTGTSVSFLSTNTTGSSVLTITPQPQDHGTNLTCQVTLPGTNVSTRMTTRLNVSYAPKNLTVTIYQGADSVSTILKNGSSLPISEGQSLRLICSTDSYPPANLSWSWDNLTLCPSKLSKPGLLELFPVHLKHGGVYTCQAQHALGSQHISLSLSPQSSATLSEMMMGTFVGSGVTALLFLSVCILLLAVRSYRRKPARPAVVAPHPDALKVSVSQNPLVESQADDSSEPLPSILEAAPSSTEEEIHYATLSFHEMKPMNLWGQQDTTTEYSEIKFPQRTAWP
# How the values were obtained:
# Experiment in all cases: glycan array binding signal (z-score within array); higher = stronger binding
# Details in all cases: glycan notation: IUPAC condensed, linker removed
# [1] = biological target: Fuc(a1-2)Gal(b1-3)[Fuc(a1-4)]GlcNAc(b1-2)Man(a1-3)[Fuc(a1-2)Gal(b1-3)[Fuc(a1-4)]GlcNAc(b1-2)Man(a1-3)]Man(b1-4)GlcNAc(b1-4)GlcNAc
# Method in brief: (§1)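 The binding signal is a Z-score computed within each array. Data were drawn from 3228 arrays in the Consortium for Functional Glycomics database, restricted to those with a known protein sequence. Scores were averaged over arrays of the same protein sequence at different concentrations or buffers, and over linkers, and negative values can be taken as non-binding.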
# [2] = biological target: Fuc(a1-2)Gal(b1-3)[Fuc(a1-4)]GlcNAc(b1-2)Man(a1-3)[Fuc(a1-2)Gal(b1-3)[Fuc(a1-4)]GlcNAc(b1-2)Man(a1-6)]Man(b1-4)GlcNAc(b1-4)[Fuc(a1-6)]GlcNAc(b1-4)[Fuc(a1-6)]GlcNAc
# Method in brief: as §1
# [3] = biological target: Fuc(a1-2)Gal(b1-4)GlcNAc(b1-2)Man(a1-3)[Fuc(a1-2)Gal(b1-4)GlcNAc(b1-2)Man(a1-6)]Man(b1-4)GlcNAc(b1-4)[Fuc(a1-6)]GlcNAc
# Method in brief: as §1
# [4] = biological target: Fuc(a1-2)[Gal(a1-3)]Gal(b1-3)GalNAc
# Method in brief: as §1
# [5] = biological target: Fuc(a1-2)[Gal(a1-3)]Gal(b1-3)GlcNAc(b1-3)GalNAc
# Method in brief: as §1
# [6] = biological target: Fuc(a1-2)[Gal(a1-3)]Gal(b1-4)GlcNAc(b1-2)Man(a1-3)[Fuc(a1-2)[Gal(a1-3)]Gal(b1-4)GlcNAc(b1-2)Man(a1-6)]Man(b1-4)GlcNAc(b1-4)[Fuc(a1-6)]GlcNAc
# Method in brief: as §1
# [7] = biological target: Fuc(a1-2)[Gal(a1-3)]Gal(b1-4)GlcNAc(b1-3)[Fuc(a1-2)[Gal(a1-3)]Gal(b1-4)GlcNAc(b1-6)]GalNAc
# Method in brief: as §1
# [8] = biological target: Fuc(a1-2)[Gal(a1-3)]Gal(b1-4)[Fuc(a1-3)]GlcNAc
# Method in brief: as §1
# [9] = biological target: Fuc(a1-2)[Gal(a1-3)]Gal(b1-4)[Fuc(a1-3)]GlcNAc(b1-3)GalNAc
# Method in brief: as §1
# [10] = biological target: Fuc(a1-2)[GalNAc(a1-3)]Gal(b1-3)GalNAc(b1-3)Gal(a1-4)Gal(b1-4)Glc
# Method in brief: as §1
# [11] = biological target: Fuc(a1-3)[Gal(b1-4)]GlcNAc(b1-2)Man
# Method in brief: as §1
# [12] = biological target: Fuc(a1-4)GlcNAc
# Method in brief: as §1
# [13] = biological target: Gal(a1-3)Gal(b1-4)[Fuc(a1-3)]GlcNAc
# Method in brief: as §1
# [14] = biological target: Gal(a1-3)Gal(b1-4)[Fuc(a1-3)]GlcNAc(b1-2)Man(a1-3)[Gal(a1-3)Gal(b1-4)[Fuc(a1-3)]GlcNAc(b1-2)Man(a1-6)]Man(b1-4)GlcNAc(b1-4)GlcNAc
# Method in brief: as §1
# [15] = biological target: Gal(a1-3)GalNAc
# Method in brief: as §1
# [16] = biological target: Gal(a1-4)Gal(b1-4)GlcNAc(b1-2)Man(a1-3)[Gal(a1-4)Gal(b1-4)GlcNAc(b1-2)Man(a1-6)]Man(b1-4)GlcNAc(b1-4)GlcNAc
# Method in brief: as §1
# [17] = biological target: Gal(a1-6)Glc
# Method in brief: as §1
# [18] = biological target: Gal(b1-3)GalNAc(a1-3)[Fuc(a1-2)]Gal(b1-4)Glc
# Method in brief: as §1
# [19] = biological target: Gal(b1-3)GlcNAc(b1-2)Man
# Method in brief: as §1
# [20] = biological target: Gal(b1-3)GlcNAc(b1-2)[Gal(b1-3)GlcNAc(b1-6)]Man(a1-6)[Gal(b1-3)GlcNAc(b1-2)Man(a1-3)]Man(b1-4)GlcNAc(b1-4)GlcNAc
# Method in brief: as §1
# [21] = biological target: Gal(b1-4)Gal
# Method in brief: as §1
# [22] = biological target: Gal(b1-4)GalNAc(b1-3)[Fuc(a1-2)]Gal(b1-4)GlcNAc
# Method in brief: as §1
# [23] = biological target: Gal(b1-4)GlcNAc(b1-2)[Gal(b1-4)GlcNAc(b1-4)]Man(a1-3)[Gal(b1-4)GlcNAc(b1-2)[Gal(b1-4)GlcNAc(b1-6)]Man(a1-6)]Man(b1-4)GlcNAc(b1-4)GlcNAc
# Method in brief: as §1
# [24] = biological target: Gal(b1-4)GlcNAc(b1-3)Gal(b1-4)GlcNAc(b1-3)Gal(b1-4)GlcNAc(b1-2)Man(a1-3)[Gal(b1-4)GlcNAc(b1-3)Gal(b1-4)GlcNAc(b1-3)Gal(b1-4)GlcNAc(b1-2)Man(a1-6)]Man(b1-4)GlcNAc(b1-4)[Fuc(a1-6)]GlcNAc
# Method in brief: as §1
# [25] = biological target: Gal(b1-4)GlcNAc(b1-3)Gal(b1-4)GlcNAc(b1-3)[Gal(b1-4)GlcNAc(b1-3)Gal(b1-4)GlcNAc(b1-6)]GalNAc
# Method in brief: as §1
# [26] = biological target: Gal3S(b1-4)[Fuc(a1-3)]Glc6S
# Method in brief: as §1
# [27] = biological target: Gal3S4S(b1-4)GlcNAc
# Method in brief: as §1
# [28] = biological target: GalNAc(b1-4)Gal(b1-4)Glc
# Method in brief: as §1
# [29] = biological target: GalNAc4S6S(b1-4)GlcNAc
# Method in brief: as §1
# [30] = biological target: Glc(a1-6)Glc(a1-6)Glc(a1-6)Glc
# Method in brief: as §1
# [31] = biological target: Glc(b1-4)Glc
# Method in brief: as §1
# [32] = biological target: GlcNAc(a1-4)Gal(b1-4)GlcNAc
# Method in brief: as §1
# [33] = biological target: GlcNAc(b1-2)Gal(b1-3)GalNAc
# Method in brief: as §1
# [34] = biological target: GlcNAc(b1-2)Man(a1-3)[GlcNAc(b1-2)Man(a1-6)]Man(b1-4)GlcNAc(b1-4)GlcNAc
# Method in brief: as §1
# [35] = biological target: GlcNAc(b1-3)Gal(b1-4)GlcNAc(b1-3)Gal(b1-4)GlcNAc(b1-2)[GlcNAc(b1-3)Gal(b1-4)GlcNAc(b1-3)Gal(b1-4)GlcNAc(b1-6)]Man(a1-6)[GlcNAc(b1-3)Gal(b1-4)GlcNAc(b1-3)Gal(b1-4)GlcNAc(b1-2)Man(a1-3)]Man(b1-4)GlcNAc(b1-4)[Fuc(a1-6)]GlcNAc
# Method in brief: as §1
# [36] = biological target: GlcNAc(b1-3)[GlcNAc(b1-6)]GalNAc
# Method in brief: as §1
# [37] = biological target: Man(a1-2)Man(a1-3)[Man(a1-6)]Man(a1-6)[Man(a1-2)Man(a1-3)]Man(b1-4)GlcNAc(b1-4)GlcNAc
# Method in brief: as §1
# [38] = biological target: MurNAc(b1-4)GlcNAc
# Method in brief: as §1
# [39] = biological target: Neu5Ac(a2-3)Gal
# Method in brief: as §1
# [40] = biological target: Neu5Ac(a2-3)Gal(b1-3)GalNAc(b1-4)[Neu5Ac(a2-8)Neu5Ac(a2-3)]Gal(b1-4)Glc
# Method in brief: as §1
# [41] = biological target: Neu5Ac(a2-3)Gal(b1-3)GlcNAc(b1-2)Man(a1-3)[Neu5Ac(a2-3)Gal(b1-3)GlcNAc(b1-2)Man(a1-6)]Man(b1-4)GlcNAc(b1-4)GlcNAc
# Method in brief: as §1
# [42] = biological target: Neu5Ac(a2-3)Gal(b1-3)GlcNAc(b1-3)GalNAc
# Method in brief: as §1
# [43] = biological target: Neu5Ac(a2-3)Gal(b1-3)[Fuc(a1-4)]GlcNAc(b1-3)Gal(b1-4)[Fuc(a1-3)]GlcNAc
# Method in brief: as §1
# [44] = biological target: Neu5Ac(a2-3)Gal(b1-4)Glc
# Method in brief: as §1
# [45] = biological target: Neu5Ac(a2-3)Gal(b1-4)GlcNAc(b1-3)Gal(b1-4)GlcNAc(b1-3)[Neu5Ac(a2-3)Gal(b1-4)GlcNAc(b1-3)Gal(b1-4)GlcNAc(b1-6)]GalNAc
# Method in brief: as §1
# [46] = biological target: Neu5Ac(a2-3)Gal(b1-4)[Fuc(a1-3)]GlcNAc(b1-3)Gal(b1-4)[Fuc(a1-3)]GlcNAc(b1-3)Gal(b1-4)[Fuc(a1-3)]GlcNAc
# Method in brief: as §1
# [47] = biological target: Neu5Ac(a2-3)Gal6S(b1-4)GlcNAc
# Method in brief: as §1
# [48] = biological target: Neu5Ac(a2-3)[GalNAc(b1-4)]Gal(b1-4)Glc
# Method in brief: as §1
# [49] = biological target: Neu5Ac(a2-3)[GalNAc(b1-4)]Gal(b1-4)GlcNAc(b1-3)GalNAc
# Method in brief: as §1
# [50] = biological target: Neu5Ac(a2-6)Gal(b1-4)GlcNAc(b1-2)Man(a1-3)Man(b1-4)GlcNAc(b1-4)GlcNAc
# Method in brief: as §1
# [51] = biological target: Neu5Ac(a2-6)GalNAc
# Method in brief: as §1
# [52] = biological target: Neu5Ac(a2-8)Neu5Ac(a2-3)Gal(b1-3)GalNAc(b1-4)[Neu5Ac(a2-8)Neu5Ac(a2-3)]Gal(b1-4)Glc
# Method in brief: as §1
# [53] = biological target: Neu5Gc(a2-3)Gal(b1-3)[Fuc(a1-4)]GlcNAc
# Method in brief: as §1
binder,measurement,setting,value
B1,glycan array binding signal (z-score),[1],3.48
same,glycan array binding signal (z-score),[2],0.284
same,glycan array binding signal (z-score),[3],3.46
same,glycan array binding signal (z-score),[4],0.178
same,glycan array binding signal (z-score),[5],5.32
same,glycan array binding signal (z-score),[6],3.5
same,glycan array binding signal (z-score),[7],5.58
same,glycan array binding signal (z-score),[8],0.611
same,glycan array binding signal (z-score),[9],-0.176
same,glycan array binding signal (z-score),[10],-0.363
same,glycan array binding signal (z-score),[11],-0.35
same,glycan array binding signal (z-score),[12],4.01
same,glycan array binding signal (z-score),[13],-0.381
same,glycan array binding signal (z-score),[14],6.54
same,glycan array binding signal (z-score),[15],-0.309
same,glycan array binding signal (z-score),[16],4.23
same,glycan array binding signal (z-score),[17],0.863
same,glycan array binding signal (z-score),[18],-0.496
same,glycan array binding signal (z-score),[19],-0.592
same,glycan array binding signal (z-score),[20],1.66
same,glycan array binding signal (z-score),[21],3.25
same,glycan array binding signal (z-score),[22],-0.625
same,glycan array binding signal (z-score),[23],-0.667
same,glycan array binding signal (z-score),[24],-0.527
same,glycan array binding signal (z-score),[25],-0.06
same,glycan array binding signal (z-score),[26],0.707
same,glycan array binding signal (z-score),[27],-0.239
same,glycan array binding signal (z-score),[28],4.05
same,glycan array binding signal (z-score),[29],-0.147
same,glycan array binding signal (z-score),[30],1.1
same,glycan array binding signal (z-score),[31],-0.196
same,glycan array binding signal (z-score),[32],-0.41
same,glycan array binding signal (z-score),[33],-0.364
same,glycan array binding signal (z-score),[34],-0.12
same,glycan array binding signal (z-score),[35],-0.336
same,glycan array binding signal (z-score),[36],-0.05
same,glycan array binding signal (z-score),[37],-0.61
same,glycan array binding signal (z-score),[38],-0.464
same,glycan array binding signal (z-score),[39],-0.19
same,glycan array binding signal (z-score),[40],0.68
same,glycan array binding signal (z-score),[41],6.41
same,glycan array binding signal (z-score),[42],-0.226
same,glycan array binding signal (z-score),[43],-0.475
same,glycan array binding signal (z-score),[44],3.95
same,glycan array binding signal (z-score),[45],-0.335
same,glycan array binding signal (z-score),[46],-0.568
same,glycan array binding signal (z-score),[47],-0.532
same,glycan array binding signal (z-score),[48],-0.34
same,glycan array binding signal (z-score),[49],-0.355
same,glycan array binding signal (z-score),[50],-0.181
same,glycan array binding signal (z-score),[51],-0.32
same,glycan array binding signal (z-score),[52],0.342
same,glycan array binding signal (z-score),[53],0.48
